Assay outcomes as filed in PubChem BioAssay.
This is a sample that favours compounds with a hit; in the whole collection about 7.3% have one here.
Tau FP inhib: qHTS for Inhibitors of Tau Fibril Formation, Fluorescence Polarization. K18 P301L tau heparin fibrillization, Alexa594 FP, 6 h. Microtubule-associated protein tau (Homo sapiens), P10636. hit rate 0.39% among 280,000. AID 1468, 2008. Potency, µM (highest dose often 57.7 µM), usual class: inhibitors; also: nearly all actives have a fitted effect of over 55% in size
Target sequence (P10636 561-689 P618L limits assumed): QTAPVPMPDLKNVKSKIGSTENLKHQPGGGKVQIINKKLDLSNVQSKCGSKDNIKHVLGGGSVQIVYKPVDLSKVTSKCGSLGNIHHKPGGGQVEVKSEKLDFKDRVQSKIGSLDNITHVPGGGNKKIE
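Recombinant K18 P301L […], labeled with Alexa 594 at 0.24 uM over 15 uM unlabeled; heparin inducer 20 uM final; 37 C, 6 hr; FP endpoint.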
RORgamma inh: qHTS for inhibitors of ROR gamma transcriptional activity; Potency, µM (highest dose often 53.6 µM), actives largely listed as inhibitors; Nuclear receptor ROR-gamma (Mus musculus), P51450; hit rate 5.4% among 310,000; Drosophila S2 Gal4-RORgamma UAS-luciferase reporter, 20 h; AID 2551, 2010; also: nearly all actives have a fitted effect of over 60% in size
Target sequence (P51450 whole entry, looked up, the tested form may be a part): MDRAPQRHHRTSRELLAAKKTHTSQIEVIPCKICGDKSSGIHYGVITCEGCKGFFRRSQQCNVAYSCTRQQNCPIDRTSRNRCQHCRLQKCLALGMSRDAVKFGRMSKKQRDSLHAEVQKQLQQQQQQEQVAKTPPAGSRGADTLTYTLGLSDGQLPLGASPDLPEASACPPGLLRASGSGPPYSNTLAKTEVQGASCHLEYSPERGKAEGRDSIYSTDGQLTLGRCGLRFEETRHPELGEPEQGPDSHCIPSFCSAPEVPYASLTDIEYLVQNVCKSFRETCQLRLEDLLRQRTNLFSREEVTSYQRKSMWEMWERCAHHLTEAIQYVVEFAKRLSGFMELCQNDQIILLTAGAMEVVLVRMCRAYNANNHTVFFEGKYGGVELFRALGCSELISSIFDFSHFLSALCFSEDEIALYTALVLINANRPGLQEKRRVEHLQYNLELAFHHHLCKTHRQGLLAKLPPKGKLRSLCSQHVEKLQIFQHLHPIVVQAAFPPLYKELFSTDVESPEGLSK
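Read-out: Photinus luciferase luminescence; inhibitors lower reporter signal. Insect Schneider cells with Gal4-ROR gamma fusion under metallothionein promoter, UAS reporter; 700 uM final copper sulfate induction, 20 hr, ambient temperature.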
Gal4-VP16 FLuc: VP16 counterscreen qHTS for inhibitors of ROR gamma transcriptional activity; Drosophila S2 Gal4-VP16 UAS-luciferase, luminescence, 20 h; Potency, µM (series often up to 53.6 µM), hits mostly inhibitors; hit rate 3.5% among 310,000;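 also: Gal4-VP16 expression switched on by copper sulfate through the metallothionein promoter; nearly all actives have a fitted effect of over 50% in size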
Tau ThT inhib: qHTS for Inhibitors of Tau Fibril Formation, Thioflavin T Binding; Potency, µM (highest dose often 57.4 µM), most hits filed as inhibitors; hit rate 2.1% among 270,000; Microtubule-associated protein tau (Homo sapiens), P10636; recombinant tau K18 P301L, heparin-induced fibrillization, ThT fluorescence; AID 1460, 2008; also: nearly all actives have a fitted effect of over 55% in size
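ThT emission at 510 nm, taken 1 hr after adding 30 uM dye, quantifies aggregates formed when 20 uM heparin acts on human tau K18 P301L for 6 hr at 37 C.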
Tau fluor counter: Counterscreen qHTS for Inhibitors of Tau Fibril Formation, Fluorescence Polarization; hit rate 0.93% among 280,000; AID 1463, 2008; Potency, µM (series often up to 57.7 µM); tau K18 P301L Alexa594 fluorescence, heparin fibrillization; also: nearly all actives have a fitted effect of over 55% in size
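Human tau K18 P301L (15 uM unlabeled, 0.24 uM Alexa 594-labeled) in 100 mM sodium acetate pH 7 with 20 uM heparin, 6 hr at 37 C. ThT 30 uM added, 1 hr ambient; Alexa 594 FP and total fluorescence read at 555/632 nm.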
A number is an active result; . = inactive; ? = inconclusive; / = no result given; ! = repeats disagree; [ ] = remark or other dose. Calls follow the shape of the dose curve; as a rule, active = well fitted curve in the direction sought with a large enough effect; inconclusive = small, poorly fitted or top-dose-only effect, or another doubt; inactive = no such curve, though single readings can be large; an effect the other way counts as inactive or inconclusive.

SMILES	Tau FP inhib	RORgamma inh	Gal4-VP16 FLuc	Tau ThT inhib	Tau fluor counter
Cc1cc(C)n(-c2ccc(C(=O)Nc3cccc(S(=O)(=O)N(C)C)c3)cc2)n1	.	?	7.1µM	.	.
Cc1cc(/C=C2\SC(=S)NC2=O)c(C)[nH]1	.	.	.	16µM	?
Cc1cccc(C(=O)Nc2ccc3oc(-c4ccncc4)nc3c2)c1	?	/	/	?	.
CC(C)(C)c1ccc(C(=O)NNc2ncnc3c2cnn3-c2ccc(Cl)cc2)cc1	.	/	/	.	.
C/C(=N/NC(=O)c1ccc(Cl)cc1Cl)c1cccnc1	/	.	.	/	/
Cc1ccc(O)c(N=Nc2ccc(S(=O)(=O)N3CCCC3)cc2)c1	.	?	.	/	?
Cc1ccc(N=Nc2c(C)[nH]n(C(N)=S)c2=O)cc1	.	0.32µM	0.89µM	.	.
Cc1ccc(CC(=O)NC(C)CCc2ccccc2)cc1 (configuration not stated)	.	.	.	.	.
O=C(N/N=C1/CC2CCC1C2)c1cc2ccccc2cc1O (configuration not stated)	/	0.89µM	0.79µM	/	/
COC(=O)/C=c1\sc2ncnn2c1=O	14µM	?	.[0.365 µM]	16µM	.
Cc1ccccc1OC1C=CC(c2ccccc2)OC1CO (configuration not stated)	.[11.6 µM]	.[10 µM]	.[10 µM]	.[11.5 µM]	.[11.6 µM]
Oc1c(-c2cc(-c3ccco3)[nH]n2)ccc2ccccc12	.	6.3µM	14µM	?	?
COc1ccc(N2CC(NC(=O)c3ccco3)CC2=O)cc1OC (configuration not stated)	.	/	/	.	.
CC1C(c2ccccc2)N(C)C(c2ccccc2)C(C)C1(O)C#Cc1ccccc1 (configuration not stated)	.	16µM	?	.	.
COC(=O)c1ccc(OCC(=O)c2ccc(O)cc2O)cc1	.	0.0794µM	0.891µM	.	.
Cc1ccc(OCc2cc(=O)n3cc(C)sc3n2)c(C)c1	.	/	/	?	.
Cc1sc2nc(CSc3ccccc3)nc(N3CCN(C)CC3)c2c1C	.	.	.	.	.
CC(C)COC(=O)c1cccc2c1-c1ccccc1/C2=N\O	28.2µM	?	11.2µM	.	.
Cc1cccc(C)c1NC(=S)NC(C)CCc1ccccc1 (configuration not stated)	.	2.2µM	4.5µM	.	.
N#Cc1c(SCC(=O)Nc2nccs2)nc2c(c1-c1ccco1)CCCC2	.	10µM	.	.	.
Cc1ccc(/C=C/C(=O)NC2CCCCCCC2)o1	?	.	13µM	?	.
COc1ccc(C(=O)NC(=S)N2CCOCC2)cc1[N+](=O)[O-]	/	2.2µM	2.8µM	/	/
C=CCN1C(=O)c2ccc(C(=O)N3CCC(C(N)=O)CC3)cc2C1=O	/	.	.	/	/
NC(=O)CC(NC(=O)c1ccccc1)c1ccc(N2CCc3ccccc3C2)c([N+](=O)[O-])c1 (configuration not stated)	/	.	?	/	/
Cc1ccc2[nH]c3c(=O)n(N)c(C)nc3c2c1	.	.	.	.	.
SMILES	Tau FP inhib	RORgamma inh	Gal4-VP16 FLuc	Tau ThT inhib	Tau fluor counter
CCOC(=O)N=Nc1c(O)n(CC(=O)OC)c2ccccc12	.	.	.	.	.
O=C(O)CCCn1cc(NC(=O)COc2ccc(F)cc2)cn1	/	.	.	/	/
CCc1nnc(NC(=O)CN2C(=O)/C(=C/c3cc(OC)c(OC)c(OC)c3)SC2=S)s1	?	15.8µM	?	7.94µM	?
O=C(CN1C(=O)CC(c2ccc(F)cc2)=Nc2ccccc21)NCc1ccccc1Cl	.	/	/	.	.
COc1cccc(NC(=S)N(CCCN2CCCC2)Cc2cccn2Cc2ccc(Cl)cc2)c1	.	?	?	?	?
Cc1[nH]n(-c2ccccc2)c(=O)c1/C=N/N1C(=O)c2cccc3cccc(c23)C1=O	.	7.1µM	?	22µM	?
c1ccc2c(c1)Nc1cc3ccccc3cc1S2	?	.	.	2.2µM	?
O=C(Oc1ccc(F)cc1C(=O)/C=C/c1cccs1)c1cccc([N+](=O)[O-])c1	.	?	.	14.1µM	?
CC(C)C[C@H](NC(=O)c1[nH]cnc1C(=O)Nc1ccc(Cl)cc1)C(=O)OC(C)(C)C	11.2µM	2.82µM	3.98µM	.	.
COc1ccc(C(=O)CCS(=O)(=O)c2ccc(C)cc2)cc1	/	5.6µM	10µM	/	/
CCCCN(CC)C(=O)CCCn1c(=O)c2cccn2c2ccccc21	.	/	/	.	.
CC1(OC(=O)c2ccco2)C(=O)C2=COC(C3CC3)=CC2=C(Br)C1=O (configuration not stated)	.	.	.	?	.
Cc1cccc(/N=C/c2c(O)[nH]c3ccccc23)n1	.	.	.	?	.
Cc1nc2cc(NC(=O)c3ccc(S(=O)(=O)N(C)c4ccccc4)cc3)ccc2o1	/	.	?	/	/
CC(=O)N1CCCc2cc(S(=O)(=O)N3CCCC(C(=O)N4CCN(c5ccccc5F)CC4)C3)ccc21 (configuration not stated)	.	/	/	.	.
Oc1cccc(/C=N/N(Cc2ccccc2)c2ccccc2)c1	?	.	.	?	13µM[quencher]
Cc1cc(C(=O)Nc2ccccc2)c2ccccc2n1	/	.	.	/	/
CCCCS/C(N)=N/N=C/c1ccccc1O	.	0.631µM	1.12µM	?	?
COc1ccccc1C/C(N)=N/OC(=O)c1ccc(C)c([N+](=O)[O-])c1	.	.	.	.	.
Nc1[nH]n2c(=O)cc(-c3ccccc3)nc2c1N=Nc1ccc(S(N)(=O)=O)cc1	.	.	.	2.2µM	?
O=C1NC(=S)S/C1=C/c1ccc(N2CCOCC2)o1	.	.	?	.	.
Cc1ccccc1NC(=O)/C=C/c1ccc([N+](=O)[O-])s1	?	4.47µM	3.16µM	12.6µM	?
COc1cccc(CNS(=O)(=O)c2ccc3c(c2)CCN3C(=O)C2CCC2)c1	.	/	/	?	.
CNC(=O)COc1ccc(S(=O)(=O)N2CCCC2)cc1	/	.	.	/	/
O=C(O)c1ccc(-c2noc(-c3ccccc3F)n2)cc1	/	/	10µM	/	/
COC(=O)c1ccc([C@@H]2Nc3c(OC)ccc(C)c3[C@@H]3C=CC[C@@H]32)cc1	?	/	/	13µM	?
Cc1cc(-c2nn(-c3ccccc3F)cc2CN2CCCC(O)C2)c(C)s1 (configuration not stated)	.	.	.	.	.
CCn1c(-c2cc(-c3cc(OC)ccc3OC)nc3ccccc23)n[nH]c1=S	.	8.91µM	.	.	.
